Source: PubChem BioAssay (several laboratories)
Shown are actives, neighbours in structure and some others; about 0.97% of the full set was active somewhere.
AGP1-GFP MLPCN – yeast TOR pathway AGP1-GFP modulation; hit rate 0.02% among 320,000; AID 2066; GFP response vs DMSO, % at 10 µM; S. cerevisiae AGP1-GFP multiplex flow cytometry, 3 h; GFP as percent of DMSO wells;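 active = GFP response relative to DMSO above a set limit, near screen average plus 3 SD, cut at about 150% in these data; inconclusive = fewer than 70 cells counted for the yeast strain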;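 note: median GFP channel fluorescence of the gated AGP1 strain per well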
MEP2-GFP yeast – yeast TOR pathway MEP2-GFP modulation. GFP response vs DMSO, % at 10 µM. hit rate 0.51% among 330,000. S. cerevisiae MEP2-GFP strain, flow cytometry GFP, 3 h; 100% = DMSO control level;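 active = GFP response versus DMSO above a set limit, roughly screen mean plus 3 SD, cut at about 180% in these data; inconclusive = fewer than 70 cells counted for a yeast strain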;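 note: median GFP fluorescence of the barcode-gated MEP2-GFP cells per well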
LAP4-GFP MLPCN – modulators of TOR pathway LAP4-GFP in S. cerevisiae; S. cerevisiae LAP4-GFP multiplex, flow cytometry GFP, 3 h; median GFP as percent of DMSO wells; GFP response vs DMSO, % at 10 µM; hit rate 0.34% among 320,000; AID 2023;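 active = GFP response vs DMSO above a set limit, about the screen mean plus 3 SD, cut at about 150% in these data; inconclusive = under 70 cell events counted for the yeast strain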
CIT2-GFP yeast – modulators of TOR pathway CIT2-GFP in S. cerevisiae. S. cerevisiae CIT2-GFP strain, flow cytometry, 3 h; 100 means same as DMSO wells. GFP response vs DMSO, % at 10 µM. hit rate 0.065% among 320,000. AID 2029;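 active = GFP response relative to DMSO above a set limit, near the screen mean plus 3 SD, cut at about 150% in these data; inconclusive = Fewer than 70 cells measured for a yeast strain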;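 note: ratio of well median GFP fluorescence to mean of DMSO wells on the plate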
RPL19A-GFP yeast – yeast TOR pathway RPL19A-GFP modulation | S. cerevisiae RPL19A-GFP strain, flow cytometry, 3 h; hits give low values | percent response vs DMSO, % at 10 µM | hit rate 0.3% among 330,000;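 active = percent response vs DMSO below 50%; inconclusive = fewer than 70 events counted for the yeast strain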;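 note: median channel GFP fluorescence of the barcoded RPL19A-GFP strain; ratio of sample median GFP to plate DMSO average so 100% = DMSO; lower means less RPL19A-GFP as with rapamycin TOR inhibition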
JMJD2C inh – inhibitors of human GASC-1 (JMJD2C) demethylase; GST-JMJD2C(1-420) H3K9me3 demethylation, DELFIA europium; hit rate 0.069% among 330,000; AID 2099; inhibition, % at 2.35 µM; Q9H3R0;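 active = more than half of a compound's replicate wells show inhibition beyond 50%, single wells judged on their own value; inconclusive = some, but no more than half, of replicates pass 50% inhibition; inactive = no replicate passes 50% inhibition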;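 note: signal counts dimethyl H3K9 product captured on neutravidin plate; 0% = median of DMSO wells and 100% = 0.3 times that DMSO median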
Target sequence (Q9H3R0 1-420 limits assumed): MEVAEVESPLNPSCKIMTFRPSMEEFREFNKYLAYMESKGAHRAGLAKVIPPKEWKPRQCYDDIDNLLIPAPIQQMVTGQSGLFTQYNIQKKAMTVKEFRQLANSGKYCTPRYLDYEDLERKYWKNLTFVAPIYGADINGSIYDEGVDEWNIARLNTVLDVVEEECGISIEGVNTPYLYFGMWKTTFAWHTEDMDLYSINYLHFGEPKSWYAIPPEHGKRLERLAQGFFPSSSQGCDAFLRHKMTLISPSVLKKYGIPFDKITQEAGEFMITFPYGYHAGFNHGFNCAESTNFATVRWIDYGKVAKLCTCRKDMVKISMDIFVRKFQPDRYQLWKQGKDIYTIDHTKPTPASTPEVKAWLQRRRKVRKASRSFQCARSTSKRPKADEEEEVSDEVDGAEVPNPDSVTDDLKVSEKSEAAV
* = called active by the depositor; u = inconclusive; x = not tested or not shown; ! = a repeat was not active; [ ] = another dose, or the depositor's remark.

SMILES	AGP1-GFP MLPCN	MEP2-GFP yeast	LAP4-GFP MLPCN	CIT2-GFP yeast	RPL19A-GFP yeast	JMJD2C inh
COc1cccc(CN2C(=O)CCC2(C)C(=O)NCCc2ccc(OC)c(OC)c2)c1 (centres undefined)	107.8	92.8	102.0	97.0	99.7	7.7
Cc1nc(CCNS(=O)(=O)c2cccnc2)cs1	94.7	97.8	98.5	99.1	94.6	9.5
COc1ccccc1N=c1oc2cc(O)ccc2cc1C(=O)NCC1CCCO1 (centres undefined)	95.4	99.5	100.0	96.0	101.6	15.4
CN(C(=O)COC(=O)CCC(=O)c1ccc(F)cc1)C1CCCCC1	99.7	99.0	97.2	97.5	99.3	3.2
CCOC(=O)C(C)Oc1ccsc1C(=O)OC (centres undefined)	100.3	101.7	97.7	101.2	100.0	51.1*
COc1ccsc1C(=O)NCCN1CCOCC1	123.0	109.4	108.2	167.5*[may fluoresce green]	93.8	7.5
O=C(CC1C(=O)NCCN1C(=O)c1ccccc1)Nc1cc(Cl)ccc1Cl (centres undefined)	105.9	105.3	109.2	103.2	100.8	-6.5
Cn1cnc([N+](=O)[O-])c1S(=O)(=O)c1cccc(Cl)c1	122.7	177.1*	109.8	106.0	96.1	-1.5
CNC(=O)N(O)C1N(/N=C/c2c(F)cccc2Cl)C(=S)SC1(C)C (centres undefined)	15.4	244.4*[may fluoresce violet]	72.3	u	55.6	-13.9
CCC1CCCCN1CCN1C(=O)C2C(C(=O)Nc3cccc(OC)c3)C3C=CC2(O3)C1C(=O)NC1CCCCC1 (centres undefined)	19.3	560.0*[may fluoresce violet]	83.3	u	53.9	3.8
Cc1ccc2[nH]c3c(=O)n(CC(=O)Nc4ccccc4N4CCN(C)CC4)ncc3c2c1	u	257.9*[may fluoresce violet]	55.6	u	43.1*[may fluoresce violet]	-12.4
CCOc1ccccc1N(CC(=O)Nc1cccnc1)S(=O)(=O)c1ccc(C)cc1	110.2	100.6	110.8	107.2	105.0	-2.0
Cc1nc(NS(=O)(=O)c2ccccc2)sc1C(=O)NNS(=O)(=O)c1ccccc1	103.8	105.3	97.2	108.1	104.7	24.0
COc1ccc(C(=O)NCN2CCN(c3ccccc3)CC2)cc1OC	94.5	101.1	97.0	85.0	93.7	-2.5
CCN1/C(=C/C=C/C=C/c2sc3ccccc3[n+]2CC)Sc2ccccc21	35.8	265.3*[may fluoresce red]	u	109.4	u	-7.5
CCN1C(=O)C(C(=O)Nc2ccc(OC)cc2)C2CC1(C)Oc1ccccc12 (centres undefined)	105.5	114.4	109.4	104.0	105.8	54.2*
Oc1ccc(F)c2cccnc12	99.8	103.1	100.1	107.9	97.8	-5.2
COc1ccc(N2CCN(CC(=O)Nc3ccc(C)c(C)c3)CC2)cc1	97.9	98.8	103.5	93.8	97.9	0.7
C=CCn1c(O)c(N=Nc2ccccc2C)c2ccccc21	104.8	104.9	114.9	112.2	93.6	97.1*
COc1ccc2cc(C(N)=O)c(=Nc3ccc(C)cc3)oc2c1	106.8	105.7	102.2	105.7	102.1	-2.4
O=C(CSC(=S)N1CCCC1)NCC(=O)Nc1ccc(F)c(F)c1	98.2	93.8	100.8	100.2	101.3	3.8
CCCCNC(NCCCC)=C(S(=O)(=O)CC)S(=O)(=O)CC	u	229.6*[may fluoresce violet]	89.2	u	64.0	-0.2
COc1ccccc1NC(=O)CC1C(=O)NCCN1C(=O)Nc1ccc(Cl)c(Cl)c1 (centres undefined)	21.7	470.1*[may fluoresce violet]	86.6	u	67.5	-8.0
CCOC(=O)C1=C(COC(=O)CCOc2ccc(C)cc2)NC(=O)NC1C (centres undefined)	88.0	96.0	92.7	100.9	87.7	-15.8
Clc1ccc(-c2csc(N/N=C/c3ccco3)n2)cc1	u	595.6*[may fluoresce violet]	69.0	u	25.5*[may fluoresce violet]	-12.5
SMILES	AGP1-GFP MLPCN	MEP2-GFP yeast	LAP4-GFP MLPCN	CIT2-GFP yeast	RPL19A-GFP yeast	JMJD2C inh
COC(=O)C(C(=O)Nc1ncccn1)C1CCCCCC1 (centres undefined)	u	316.6*[may fluoresce violet]	106.9	u	u	-0.3
Brc1cccc(C=Nc2cccc3ncccc23)c1	105.6	93.9	112.3	88.1	95.1	-3.7
Cc1ccc2[nH]c3c(=O)n(CC(=O)N4CCN(C)CC4)ncc3c2c1	115.4	192.6*	111.5	117.1	78.2	-21.2
O=C(NCC(=O)N1CCN(c2ccccc2O)CC1)C1CCCCC1	109.1	104.7	105.2	106.0	108.2	0.4
CCc1ccc(NC(=O)CNC(=O)[C@@H]2Cc3ccccc3CN2C(=O)OC(C)(C)C)cc1	100.3	100.0	96.4	97.7	98.6	5.2
C=CCn1c(O)c(N=O)c2ccccc21	100.5	105.8	106.4	101.3	101.4	-2.4
COc1ccc(-c2cn(-c3ccccc3)nc2C(=O)O)cc1OC	101.3	103.7	96.6	99.9	103.1	6.2
C[C@H](CO)N1C[C@H](C)[C@@H](CN(C)Cc2ccc(C(=O)O)cc2)Oc2c(NS(=O)(=O)c3cn(C)cn3)cccc2C1=O	90.0	98.7	108.4	87.1	91.2	x
O=C(Nc1ccccc1)c1nnsc1S(=O)c1ccc(Cl)cc1 (centres undefined)	66.0	95.1	231.3*	57.8	59.5	9.4
O=C(O/N=C(\c1ccccc1)c1ccncc1)c1ccccc1Cl	59.1	74.2	152.0*	43.6	65.0	2.3
Cc1ccc(-c2noc(CCCC(=O)N3CCOCC3)n2)cc1	21.1	287.1*[may fluoresce violet]	103.0	u	19.8*[may fluoresce violet]	-4.7
NS(=O)(=O)c1ccc(CCNc2ccc(C(F)(F)F)cn2)cc1	u	353.8*[may fluoresce violet]	u	u	32.1*[may fluoresce violet]	1.7
CCOc1ccccc1N1CC(C(=O)NCCOc2ccccc2OC)CC1=O (centres undefined)	84.4	106.0	74.0	103.0	105.5	-11.4
COc1ccc(N2CCN(c3ccc(NC(=O)NN)cc3)CC2)cc1	u	327.6*[may fluoresce violet]	87.2	u	44.6*[may fluoresce violet]	-0.1
O=C(CCS(=O)(=O)c1ccc(F)cc1)N1CCN(c2ccccc2)CC1	102.3	99.6	111.5	96.5	94.0	1.6
